HP1b binding inh: inhibitors of HP1-beta chromodomain binding to methylated histone tails | P83916 | AlphaScreen HP1-beta / biotin-H3K9me3 peptide binding | Potency, µM (doses to about 114 µM), for the others: at the top dose activity change, negative = inhibition, hits mostly inhibitors | 390,000 tested, 0.56% active | AID 540317; note: potency is the fitted concentration of half-maximal effect; nearly all actives have a fitted effect of over 70% in size
Target sequence (P83916 whole entry, looked up): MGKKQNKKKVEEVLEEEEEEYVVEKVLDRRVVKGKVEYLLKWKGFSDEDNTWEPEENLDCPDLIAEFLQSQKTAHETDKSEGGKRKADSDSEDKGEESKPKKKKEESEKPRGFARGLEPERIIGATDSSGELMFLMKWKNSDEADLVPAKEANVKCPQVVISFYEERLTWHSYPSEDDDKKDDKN
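Compound inhibition of the preformed complex between 50 nM HP1-beta and 50 nM biotinylated H3K9me3 peptide was read by AlphaScreen. Buffer was PBS pH 7.4 with 0.01% Tween-20. Incubations ran 30 min at room temperature, with 10 ug/mL donor/acceptor beads.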
JMJD2A Tudor: inhibitors of human JMJD2A Tudor domain; O75164; AlphaScreen JMJD2A-Tudor / H3K4me3 peptide binding; Potency, µM (series often up to 114 µM), without a hit: top-dose activity change, negative = inhibition, usual class: inhibitors; 390,000 tested, 4.4% active; AID 504339; note: potency is the fitted concentration of half-maximal effect; % is set by controls: 0 for no effect and ±100 for the full control effect; nearly all actives have a fitted effect of over 50% in size
GCN5L2 inh: blocks human GCN5L2 histone acetyltransferase. Q92830. GCN5L2 HAT assay, ThioGlo1 CoA-SH fluorescence. Potency, µM (series often up to 58.9 µM), for inactives: at the top dose activity change, negative = inhibition, actives largely listed as inhibitors. 390,000 tested, 0.21% active; note: potency is the fitted concentration of half-maximal effect; % is set by controls: 0 for no effect and ±100 for the full control effect
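Compounds, pin-transferred from DMSO stocks, meet 20nM GCN5L2 for 15 min before the reaction begins with H3(1-25) peptide (75uM) and acetyl-CoA (70uM). Thiol-reactive ThioGlo1 reports CoA release over 20 min at room temperature.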
PI5P4K alpha inh: PI5P4K alpha (human) kinase inhibition. max response, %. 330,000 tested, 1.2% active. P48426. PI5P4Kalpha enzyme, ADP-Glo luminescence, 60 min; stronger effect = lower value; active = max response of -50% or lower; inconclusive = between -30% and -50%; inactive = -30% or higher; note: value at the top dose of about 77 µM; % is set by controls: 0 for no effect and ±100 for the full control effect
Target sequence (P48426 whole entry, looked up): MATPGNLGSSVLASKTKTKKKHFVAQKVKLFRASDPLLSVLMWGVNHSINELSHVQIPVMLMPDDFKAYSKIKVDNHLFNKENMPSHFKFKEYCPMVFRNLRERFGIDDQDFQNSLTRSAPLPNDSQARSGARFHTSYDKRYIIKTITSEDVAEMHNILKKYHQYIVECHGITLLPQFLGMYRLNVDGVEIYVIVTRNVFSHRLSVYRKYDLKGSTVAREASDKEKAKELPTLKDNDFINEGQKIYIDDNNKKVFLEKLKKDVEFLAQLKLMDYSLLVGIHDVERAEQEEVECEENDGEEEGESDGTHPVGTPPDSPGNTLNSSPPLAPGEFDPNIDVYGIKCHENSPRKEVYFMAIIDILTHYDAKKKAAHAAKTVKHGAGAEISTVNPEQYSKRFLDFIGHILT
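Compounds were pin-transferred onto PI5P4Kalpha and substrate in HEPES pH 7.4 buffer with EGTA, CHAPS and 5% DMSO. ATP (5 microM final) started the reaction, which ran 60 minutes at room temperature before ADP-Glo detection.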
BAZ2B block: BAZ2B (human) inhibition; Potency, µM (highest dose often 114 µM), inactives show at the highest dose activity change, negative = inhibition, most hits filed as inhibitors; AID 504333; AlphaScreen BAZ2B-H3K14Ac peptide displacement; 360,000 tested, 4.4% active; note: potency is the fitted concentration of half-maximal effect; % is set by controls: 0 for no effect and ±100 for the full control effect; nearly all actives have a fitted effect of over 60% in size
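Complex of BAZ2B and biotin-H3K14Ac (50 nM apiece) forms over 30 min at RT, then faces library compounds up to 110 uM for another 30 min; AlphaScreen beads added, 20 min dark incubation, luminescence read.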
PLK1 PBD inh: PLK1 (human) polo-box domain binding inhibition; P53350; Plk1 PBD binding of FITC phosphopeptide, fluorescence polarization; Potency, µM, for inactives: max response, negative = inhibition, actives largely listed as inhibitors; 360,000 tested, 2.8% active; note: potency is the fitted concentration of half-maximal effect; series mostly up to about 57 µM; % is set by controls: 0 for no effect and ±100 for the full control effect; nearly all actives have a fitted effect of over 65% in size
ADP-Glo interf: counter-screen for PI5P4K inhibitors: ADP-Glo detection interference, no enzyme; shares compounds with PI5P4K alpha inh; ADP-Glo detection counter-screen, luciferase luminescence, no enzyme; Potency, µM (top dose mostly 76.9 µM), without a hit: at the highest dose activity change, negative = inhibition, usual class: inhibitors; 1,100 tested, under 10 active
TbPYK inh: Trypanosoma brucei pyruvate kinase inhibition, cherry-pick confirmation; shares compounds with PLK1 PBD inh; recombinant TbPYK, Kinase-Glo ATP luminescence; Potency, µM (top dose mostly 76.9 µM), for the others: at the highest dose activity change, negative = inhibition, hits mostly inhibitors; 890 tested, 67% active; note: potency is the fitted concentration of half-maximal effect; % is set by controls: 0 for no effect and ±100 for the full control effect; nearly all actives have a fitted effect of over 70% in size
TbPYK ADP-Glo: TbPYK inhibition, orthogonal confirmation. AID 720584. shares compounds with PLK1 PBD inh. recombinant TbPYK, ADP-Glo luminescence, 60 min. Potency, µM (titrated, usually from 76.9 µM), for the others: top-dose activity change, negative = inhibition, actives largely listed as inhibitors. 890 tested, 62% active; note: potency is the fitted concentration of half-maximal effect; % is set by controls: 0 for no effect and ±100 for the full control effect; nearly all actives have a fitted effect of over 75% in size
* = called active by the depositor; ? = inconclusive; . = not tested or not shown; [ ] = dose if it differs, or a comment. A selection: hits, their analogues and other compounds. The true share with any hit is near 7%. Unless noted, calls come from the whole dose curve; as a rule, active = well fitted curve in the direction sought with a large enough effect; inconclusive = small, poorly fitted or top-dose-only effect, or another doubt; inactive = no such curve, though single readings can be large; an effect the other way counts as inactive or inconclusive.

SMILES	HP1b binding inh	JMJD2A Tudor	GCN5L2 inh	PI5P4K alpha inh	BAZ2B block	PLK1 PBD inh	ADP-Glo interf	TbPYK inh	TbPYK ADP-Glo
CC(C)C[C@H]1CN(CCCC[C@H]2CNC(=O)C(=O)N2CC2CCCCC2)C(=O)C(=O)N1CCC1CCCCC1	.	.	.	-1.9	.	-6.5%	.	.	.
Cc1ccc(C(=O)NC(=S)N(C)Cc2ccccc2)cc1	55.3%	-21.6%	.	0.8	.	4.5%	.	.	.
O=S(=O)(c1cc(O)ccc1O)c1cccc2c(S(=O)(=O)c3cc(O)ccc3O)cccc12	15.8µM*	17.8µM*	?	-90.8*	11.2µM*	?	.	?	25.1µM*
CCOC(=O)Nc1ccc(NCc2ccc(F)cc2)nc1N	?	56.2µM*	-20.8%	-50.2*	70.8µM*	7.52µM*	-4.9%	4.47µM*	11.2µM*
Cc1ccc(OCCSc2ncccn2)c(C)c1	89.5%	64.1%	-8.7%	25.0	82.8%	-8.5%	.	.	.
COc1cccc(C2CC(=O)N3CN(c4cccc(Cl)c4C)CSC3=C2C#N)c1OC (centres undefined)	?	15.8µM*	22.4µM*	-92.6*	25.1µM*	26.7µM*	-13.5%	17.8µM*	6.31µM*
N#CC1=C(NC=NCc2ccccc2)Oc2ccc3ccccc3c2C1c1ccccc1 (centres undefined)	.	-30.1%	.	.	.	.	.	.	.
CC(C)(NC(=O)c1ccccc1)c1nc2ccccc2s1	?	79.4µM*	-12.7%	-81.6*	8.9%	11.9µM*	-4.2%	8.91µM*	10µM*
COC(=O)c1ccc2c(=O)n(Cc3ccc(C(=O)NCCCN4CCC(C)CC4)cc3)c(=S)[nH]c2c1	28.5%	-22.6%	-0.7%	6.3	-25.3%	-11.4%	.	17.8µM*	15.8µM*
CS(=O)(=O)c1cccc(C(=O)OCC(=O)NC(=O)Nc2ccccc2F)c1	18.1%[57 µM]	-16.6%	-7.9%	10.3	.	-3.9%	.	.	.
C=Cc1ccc2c(c1)N(C)C(=C)S2	-6.2%	?	-21.9%	-25.1	-26.4%	?	.	11.2µM*	3.98µM*
O=C(NCCc1ccccc1)C(c1cccs1)N(C(=O)c1csnn1)C1CC1 (centres undefined)	7.4%	-20.7%	-5.5%	-0.2	9.1%	-8.8%	1.2%	.	.
O=C(Nc1nc(-c2ccco2)c(-c2ccco2)s1)C1CC(=O)N(c2ccc3c(c2)OCCO3)C1 (centres undefined)	-86.9%	25.1µM*	?	-76.1*	11.2µM*	?	3.0%	.	.
CC1(C)CC(=O)c2cc3c(nc2C1)CC(C)(C)CC3=O	64.8%	4.5%	-13.7%	4.4	-1.5%	-10.2%	.	.	.
Cc1cc(O)ccc1Nc1cc(-c2cccc(N(C)C)c2)ncn1	.	.	.	.	.	-8.5%	-5.7%	.	.
COC(=O)c1ccc2nc(-c3ccco3)c(Cc3ccc(OC)cc3C)n2c1	.	.	.	-80.4*	.	26.7µM*	0.7%	7.08µM*	7.94µM*
Cc1ccc(C)c(CN2C(=O)c3ccccc3S(=O)c3ccc(C(=O)NCCC4=CCCCC4)cc32)c1 (centres undefined)	22.3%	-16.2%	-6.2%	.	-15.2%	.	.	.	.
N#Cc1ccc2c(c1)nnn2-c1ccccc1	35.9%	-1.4%	.	-2.1	.	4.0%	.	.	.
N#C/C(=C\c1ccc(Cl)cc1)C(=O)NCC1CCCO1 (centres undefined)	16.8%	-13.4%	-7.2%	.	-2.3%	.	.	.	.
Cc1ccc(S(=O)(=O)c2nc(-c3cccs3)oc2N2CCC(C)CC2)cc1	-16.7%	?	-11.0%	.	?	.	.	.	.
COC(=O)c1ccccc1NC(=S)NC(=O)c1ccc(C)cc1	-9.3%	-17.7%	33.7%	2.6	?	?	.	.	.
N[C@H](CSC(c1ccccc1)(c1ccccc1)c1ccccc1)C(=O)O	.	.	-20.4%	.	.	.	.	.	.
CSc1ncccc1C(=O)OCC(=O)NC1CCCCC1	45.3%	-1.3%	-2.5%	2.9	10.1%	-0.6%	.	.	.
Clc1cccc(Cc2c(-c3ccco3)nc3ccc(Br)cn23)c1	.	.	.	-82.1*	.	10.6µM*	-1.8%	?	?
CCOC(=O)c1c(NS(=O)(=O)c2ccc(Br)cc2)sc2c1CCC2	-16.0%	79.4µM*	.	-55.4*	.	21.2µM*	-1.3%	35.5µM*	?
SMILES	HP1b binding inh	JMJD2A Tudor	GCN5L2 inh	PI5P4K alpha inh	BAZ2B block	PLK1 PBD inh	ADP-Glo interf	TbPYK inh	TbPYK ADP-Glo
CC(C)Sc1nc(N2CCOCC2)c2c(c1C#N)CC(C)(C)N(C)C2	-9.8%	11.2µM*	-14.7%	-52.5*	-8.4%	2.67µM*	1.1%	-10.8%	-6.5%
Cc1ccc(Cl)cc1N1CCN(S(=O)(=O)c2ccc3[nH]c(=O)c(=O)[nH]c3c2)CC1	7.0%	?	-21.9%	-55.5*	.	-24.0%	-3.4%	.	.
O=C(c1cccc(Br)c1)N1CCCc2ccccc21	80.1%	-1.4%	-5.7%	0.1	-4.6%	-9.6%	.	.	.
CCn1c(SCC(=O)NCCc2ccccc2)nnc1-c1ccco1	30.8%	6.9%	-3.7%	-8.9	-3.3%	-1.4%	.	.	.
CCc1c(C)sc(NC(=O)c2ccoc2C)c1C(N)=O	28.2µM*	56.2µM*	?	-65.7*	?	2.67µM*	-3.3%	14.1µM*	15.8µM*
C[C@H](NC(=O)c1cc2c(cn1)[nH]c1ccccc12)C(=O)O	28.2µM*	44.7µM*	-9.2%	-67.3*	50.1µM*	2.67µM*	-5.9%	5.01µM*	14.1µM*
CCCCNC(=O)c1ccc2c(c1)ncn2-c1cc(OC)ccc1OC	42.6%	-12.5%	12.2%	.	-25.4%	.	.	.	.
O=C(NCCSc1ccccn1)c1ccc(Cl)cc1	53.3%	-7.7%	-2.9%	0.6	2.3%	-10.0%	.	.	.
CC(=O)c1ccc(NS(=O)(=O)c2cc3c(cc2C)N(C(C)=O)CCO3)cc1	38.4%	-6.9%	-8.8%	3.5	-35.3%	-6.1%	.	.	.
COc1ccc(OC)c(C2CC(=O)N3CN(c4cccc(Cl)c4C)CSC3=C2C#N)c1 (centres undefined)	?	17.8µM*	25.1µM*	-64.4*	31.6µM*	?	-5.6%	15.8µM*	7.94µM*
C/C(=N/NC(=O)CNS(=O)(=O)c1ccccc1)c1ccc(Br)cc1	31.6%	-3.8%	-0.2%	49.9	-10.8%	-0.5%	.	.	.
